Most compounds without a hit are left out; they make up all but 2.7% or so of the library.
mIDH1 inhibitor: blocks human mutant IDH1 R132H enzyme. O75874. IDH1-R132H enzyme, NADPH consumption, diaphorase/resazurin fluorescence. Potency, µM (top dose mostly 76.6 µM), usual class: inhibitors. 390,000 tested, 0.093% active; note: nearly all actives have a fitted effect of over 65% in size
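IDH1-R132H (0.5 ug/mL) preincubated 30 min with compound, then NADPH (0.016 mM) and alpha-KG (2 mM) added; 80 min at RT, pH 7.5. Remaining NADPH coupled via diaphorase/resazurin to fluorescence (540/590 nm); concentration-response curves normalized to no-enzyme control.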
LDHA block: LDHA (human) enzyme inhibition; purified LDHA, NADH/diaphorase-resazurin fluorescence; stronger effect = lower value; 480,000 tested, 0.15% active; P00338; activity change, % (values are at about 110 or 230 µM); in the data active = activity change below about -30%; inconclusive = mostly about -25% to -30%
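Enzyme activity of human lactate dehydrogenase 5 (2 nM; 0.06 mM NADH, 0.2 mM pyruvate, 5 min, RT) is measured via a resazurin/diaphorase fluorescence readout of residual NADH.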
Nrf2 ARE act: Nrf2 pathway activation; Potency, µM (titrated, usually from 46.1 µM), usual class: activators; 410,000 tested, 0.31% active; AREc32 ARE-luciferase reporter (MCF7-derived line), luminescence, 24 h; note: nearly all actives have a fitted effect of over 65% in size
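ARE activation measured as luciferase luminescence (Steady-Glo, 30 min RT) in AREc32_Fluc cells after 24 hr compound exposure at 37 deg C, 5% CO2; cells seeded overnight at 1000/well in OPTI-MEM, 5% FBS.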
ALOX12 inh: blocks human arachidonate 12S-lipoxygenase; P18054; purified 12hLO, xylenol orange hydroperoxide absorbance; Potency, µM (doses to about 108 µM), actives largely listed as inhibitors; 580,000 tested, 1.1% active
Target sequence (P18054 whole entry, looked up): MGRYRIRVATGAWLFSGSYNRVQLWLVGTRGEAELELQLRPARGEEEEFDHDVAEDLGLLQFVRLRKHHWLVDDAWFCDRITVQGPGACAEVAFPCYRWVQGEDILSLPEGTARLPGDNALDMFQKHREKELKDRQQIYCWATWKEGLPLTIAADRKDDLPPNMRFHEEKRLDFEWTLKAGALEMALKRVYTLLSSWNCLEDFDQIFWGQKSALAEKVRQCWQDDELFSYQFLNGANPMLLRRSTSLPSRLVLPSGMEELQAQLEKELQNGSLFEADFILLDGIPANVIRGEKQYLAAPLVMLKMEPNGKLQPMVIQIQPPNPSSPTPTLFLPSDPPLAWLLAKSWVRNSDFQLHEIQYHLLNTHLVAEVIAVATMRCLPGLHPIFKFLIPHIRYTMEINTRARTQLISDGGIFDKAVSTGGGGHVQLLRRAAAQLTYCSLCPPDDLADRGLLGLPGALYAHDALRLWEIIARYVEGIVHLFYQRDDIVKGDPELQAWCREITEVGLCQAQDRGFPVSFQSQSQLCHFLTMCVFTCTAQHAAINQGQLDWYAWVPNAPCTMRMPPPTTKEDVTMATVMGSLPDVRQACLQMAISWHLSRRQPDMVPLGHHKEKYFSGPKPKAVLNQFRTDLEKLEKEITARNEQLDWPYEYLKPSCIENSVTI
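Purified human 12hLO (150 nM final) in 25 mM Hepes, 0.01% Triton X-100, pH 7.0 was preincubated 15 min at room temperature with compound. Then 40 uM arachidonic acid was added, 30 min. Hydroperoxide was read by Fe-XO absorbance ratio 573/405 nm.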
Nrf2 block: inhibitors of Nrf2 signaling. A549 ARE-Fluc reporter, luciferase luminescence, 18-24 h. Potency, µM (top dose mostly 46 µM), hits mostly inhibitors. 360,000 tested, 2.1% active. AID 504444; note: nearly all actives have a fitted effect of over 60% in size
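In this cell-based qHTS, ARE-driven firefly luciferase in A549 cells reports Nrf2 activity; the luminescent signal after BugLite lysis is the measured value, with a prior CellTiter-Fluor read for cell health.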
A549 tox-1: A549 cytotoxicity, counter-screen for Nrf2 inhibitors. A549 ARE-Fluc cells, CellTiter-Fluor viability, 18-24 h. Potency, µM (top dose mostly 46 µM), most hits filed as inhibitors. 390,000 tested, 0.16% active
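A549 ARE_Fluc cells in 5% FBS OPTI-MEM were exposed to compounds in concentration-response for 18-24 h at 37 deg C. Viability was read by CellTiter-Fluor fluorescence (Ex 405/Em 525) after 30 min, before the luciferase read.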
FLuc enzyme inh: firefly luciferase inhibition, Nrf2 hit validation. shares compounds with Nrf2 block. purified firefly luciferase, luminescence inhibition. Potency, µM (series often up to 57.5 µM), actives largely listed as inhibitors. 1,400 tested, 4% active. AID 720522; note: nearly all actives have a fitted effect of over 65% in size
A549 tox-2: toxic to A549 ARE-Fluc cells in Nrf2 counterscreen. Potency, µM (series often up to 46.1 µM), usual class: inhibitors. shares compounds with Nrf2 block. A549 ARE-Fluc cells, cytotoxicity counterscreen. 1,400 tested, 2% active;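 note: cells exposed to compounds for 18 to 24 hours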
Nrf2 ARE inh: confirmation of Nrf2 inhibitors in A549 ARE reporter cells. shares compounds with Nrf2 block. A549 ARE-firefly luciferase reporter, luminescence. Potency, µM (doses to about 46.1 µM), hits mostly inhibitors. 1,400 tested, 74% active. AID 720524; note: nearly all actives have a fitted effect of over 65% in size
Of the large screens only hits and unclear results are named; the others gave an inactive call (follow-up assays come after a bar, where shown). Unless noted, calls come from the whole dose curve; as a rule, active = well fitted curve in the direction sought with a large enough effect; inconclusive = small, poorly fitted or top-dose-only effect, or another doubt; inactive = no such curve, though single readings can be large; an effect the other way counts as inactive or inconclusive.

Oc1ccccc1CN1CCOC[C@H]1c1ncc(-c2ccc(F)cc2F)[nH]1	none (no result: mIDH1 inhibitor, LDHA block, Nrf2 ARE act, Nrf2 block, A549 tox-1)
Cn1cc(S(=O)(=O)N2CCC(C(=O)Nc3ccccc3OC(F)F)CC2)cc1C(N)=O	none (no result: mIDH1 inhibitor, Nrf2 ARE act, Nrf2 block, A549 tox-1)
O=C(Nc1cc(-c2ccccc2)nn1C1CCS(=O)(=O)C1)c1ccco1 (centres undefined)	ALOX12 inh inconclusive (no result: mIDH1 inhibitor, Nrf2 ARE act, Nrf2 block, A549 tox-1)
Cn1c(=O)c2c(nc(NCc3ccc4c(c3)OCO4)n2Cc2ccccc2)n(C)c1=O	ALOX12 inh inconclusive, A549 tox-1 inconclusive (no result: Nrf2 block)
C=C(c1ccc2ccccc2n1)c1cccs1	none (no result: mIDH1 inhibitor, LDHA block, Nrf2 ARE act, ALOX12 inh, Nrf2 block, A549 tox-1) | FLuc enzyme inh inactive | A549 tox-2 inactive | Nrf2 ARE inh inconclusive
COc1ccc(CNC(=O)c2cccc(N3CCCS3(=O)=O)c2)cc1OC	Nrf2 block 2.6µM | FLuc enzyme inh inactive | A549 tox-2 inactive | Nrf2 ARE inh inconclusive
COc1ccc(CCNC(=O)Cn2cc(S(=O)(=O)Cc3ccccc3Cl)c3ccccc32)cc1OC	none
COc1cc(NC(=O)c2cccs2)c(OC)cc1NC(=O)CCC(=O)Nc1ccc2ncccc2c1	Nrf2 block 5.8µM | FLuc enzyme inh inactive | A549 tox-2 inactive | Nrf2 ARE inh inactive
Cc1ccccc1CN1CCN(C(=O)c2cccc3cccnc23)CC1	none (no result: mIDH1 inhibitor, Nrf2 ARE act, Nrf2 block, A549 tox-1)
C[n+]1ccccc1COc1ccc(C(C)(C)C)cc1	Nrf2 block 2.31µM, A549 tox-1 inconclusive | FLuc enzyme inh inactive | A549 tox-2 inactive | Nrf2 ARE inh 5.17µM
CCCCCCCn1c2c(c(=N)c3ccccc31)CCC2	ALOX12 inh inconclusive, Nrf2 block 2.3µM, A549 tox-1 inconclusive | FLuc enzyme inh inactive | A549 tox-2 inconclusive | Nrf2 ARE inh 1.5µM
N#Cc1ccc(-c2nc3ccc(Br)cn3c2Cc2ccccc2)cc1	ALOX12 inh inconclusive (no result: Nrf2 block, A549 tox-1)
CCOc1ccccc1NC(=O)Nc1ccsc1C(=O)OC	none
CC(=O)CC1(C#N)C(N)=C(C=O)CC1(C#N)C#N (centres undefined)	ALOX12 inh inconclusive (no result: mIDH1 inhibitor, Nrf2 ARE act, Nrf2 block, A549 tox-1)
CCN(CC)S(=O)(=O)c1cc(NC(=O)c2ccc(-n3cncn3)c([N+](=O)[O-])c2)ccc1C	Nrf2 block 4.11µM, A549 tox-1 inconclusive | FLuc enzyme inh inactive | A549 tox-2 inactive | Nrf2 ARE inh 6.51µM
COc1ccc(-c2nc(CSCC(=O)N3CCN(c4ccc(OC)cc4)CC3)c(C)o2)cc1	Nrf2 block 4.6µM | FLuc enzyme inh inactive | A549 tox-2 inactive | Nrf2 ARE inh 9.2µM
Oc1ccc(/C=N/N2CCN(C3c4ccccc4-c4ccccc43)CC2)cc1	none
Cn1c(=O)c2c(nc(Nc3ccc(Cl)cc3Cl)n2CC(=O)O)n(C)c1=O	none (no result: mIDH1 inhibitor, Nrf2 ARE act, Nrf2 block, A549 tox-1)
CO/N=C/c1ccc(N2CCN(C(=O)c3ccc(Cl)cc3Cl)CC2)c([N+](=O)[O-])c1	Nrf2 block 6.51µM | FLuc enzyme inh inactive | A549 tox-2 inactive | Nrf2 ARE inh 11.6µM
O=C(c1cc(COc2ccc3ncccc3c2)on1)N1CCC(O)CC1	Nrf2 block 8.2µM | FLuc enzyme inh inactive | A549 tox-2 inactive | Nrf2 ARE inh inactive
C/C(=N\NC(=O)c1cc(-c2cccc([N+](=O)[O-])c2)n[nH]1)c1ccccc1O	Nrf2 block 9.2µM, A549 tox-1 inconclusive | FLuc enzyme inh inactive | A549 tox-2 inactive | Nrf2 ARE inh inconclusive
Fc1ccc(Nc2nc3nonc3nc2Nc2cccc(C(F)(F)F)c2)cc1	ALOX12 inh inconclusive, Nrf2 block 1.5µM, A549 tox-1 8.2µM | FLuc enzyme inh inactive | A549 tox-2 5.8µM | Nrf2 ARE inh 1µM
